{
  "source": "PubChem BioAssay (NCATS)",
  "note": "Records with an inconclusive call do not appear. Unmarked numbers belong to inactive results. The source made the active and inactive calls. Unless noted, calls follow the shape of the full dose curve. % is scaled to controls: 0 for no effect and ±100 for the full control effect.",
  "data": [
    {"system": "not listed separately", "test": "qHTS for Inhibitors of the Functional Ribonucleoprotein Complex (vRNP) of Lymphocytic Choriomeningitis Arenaviruses (LCMV): Viability assay - alamar blue signal for LCMV Primary Screen (AID 1347085; calls by dose curve; tested in HEK293 reporter line; also: nearly all actives have a fitted effect of over 80% in size; also: potency is read from the fitted curve at half-maximal effect)", "conditions": "alamar blue viability counter-screen, LCMV vRNP screen cells; series mostly up to 57.5 µM; activity change, negative = lower viability: at the top concentration", "units": {"activity change, negative = lower viability": "%"}, "values": [
      {"smiles": "COC(=O)C1=CCCN(C)C1", "Potency": "inactive"},
      {"smiles": "COC(=O)Nc1nc2ccc(Sc3ccccc3)cc2[nH]1", "Potency": "5440 nM (active)"},
      {"smiles": "CCNC(=O)N1CCN(CCCC(c2ccc(F)cc2)c2ccc(F)cc2)CC1", "activity change, negative = lower viability": -17.1},
      {"smiles": "COCCOC(=O)C1=C(C)NC(C)=C(C(=O)OC/C=C/c2ccccc2)C1c1cccc([N+](=O)[O-])c1", "note": "(configuration not stated)", "Potency": "inactive"},
      {"smiles": "COC(=O)C1=C(C)NC(C)=C(C(=O)OC(C)(C)CN(C)CCC(c2ccccc2)c2ccccc2)C1c1cccc([N+](=O)[O-])c1", "note": "(configuration not stated)", "activity change, negative = lower viability": -35.9},
      {"smiles": "COc1ccc(C(=O)N2CCCC2=O)cc1", "Potency": "inactive"},
      {"smiles": "CCOC(=O)C1=C(C)NC(C)=C(C(=O)OCC)C1c1ccccc1/C=C/C(=O)OC(C)(C)C", "activity change, negative = lower viability": -9.86},
      {"smiles": "CN(C)[C@@H]1C(=O)C(C(=O)NCN2CCCC2)=C(O)[C@@]2(O)C(=O)C3=C(O)c4c(O)cccc4[C@@](C)(O)C3C[C@@H]12", "note": "(some centres not stated)", "activity change, negative = lower viability": 4.05},
      {"smiles": "O=C(Nc1ncc([N+](=O)[O-])s1)c1cccs1", "activity change, negative = lower viability": -18.6},
      {"smiles": "COc1ccc(/C=C/C(=O)c2ccc(OC)cc2OC)cc1", "activity change, negative = lower viability": -31.1},
      {"smiles": "Cc1nc2n(c(=O)c1CCN1CCC(C(=O)c3ccc(F)cc3)CC1)CCS2", "activity change, negative = lower viability": 7.37},
      {"smiles": "c1ccc(-c2ccc(C(c3ccccc3)n3ccnc3)cc2)cc1", "note": "(configuration not stated)", "activity change, negative = lower viability": 36.3},
      {"smiles": "C=CCNc1nc(NCC=C)nc(N2CCN(C(c3ccc(F)cc3)c3ccc(F)cc3)CC2)n1", "activity change, negative = lower viability": -31.2},
      {"smiles": "NC(=O)CN1CCCC1=O", "Potency": "inactive"},
      {"smiles": "CCOc1ccc(Cc2nccc3cc(OCC)c(OCC)cc23)cc1OCC", "activity change, negative = lower viability": -34.4},
      {"smiles": "O=C(O)c1nn(Cc2ccc(Cl)cc2Cl)c2ccccc12", "Potency": "inactive"},
      {"smiles": "Cc1c(C(=O)NN2CCCCC2)nn(-c2ccc(Cl)cc2Cl)c1-c1ccc(Cl)cc1", "activity change, negative = lower viability": -3.12},
      {"smiles": "CCCCc1ccc2nc(NC(=O)OC)[nH]c2c1", "Potency": "38.5 nM (active)"}
    ]},
    {"target": "Nucleoprotein (Lymphocytic choriomeningitis virus (strain Armstrong)) (UniProt P09992)", "sequence (P09992 whole entry, looked up)": "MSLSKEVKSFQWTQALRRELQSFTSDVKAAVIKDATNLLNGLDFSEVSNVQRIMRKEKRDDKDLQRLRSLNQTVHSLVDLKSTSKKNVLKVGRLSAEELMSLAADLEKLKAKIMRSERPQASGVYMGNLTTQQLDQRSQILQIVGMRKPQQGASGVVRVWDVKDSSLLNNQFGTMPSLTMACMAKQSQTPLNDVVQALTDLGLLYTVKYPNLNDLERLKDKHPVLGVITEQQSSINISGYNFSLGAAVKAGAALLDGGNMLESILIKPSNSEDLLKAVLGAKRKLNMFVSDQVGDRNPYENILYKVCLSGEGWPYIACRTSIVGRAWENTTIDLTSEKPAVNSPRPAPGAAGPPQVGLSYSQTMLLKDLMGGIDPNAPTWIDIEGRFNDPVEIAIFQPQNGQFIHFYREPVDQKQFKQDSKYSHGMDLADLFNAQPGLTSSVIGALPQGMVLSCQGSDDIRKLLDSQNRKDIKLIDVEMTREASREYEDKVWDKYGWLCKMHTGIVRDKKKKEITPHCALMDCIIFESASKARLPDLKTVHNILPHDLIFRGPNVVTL", "test": "qHTS for Inhibitors of the Functional Ribonucleoprotein Complex (vRNP) of Lymphocytic Choriomeningitis Arenaviruses (LCMV): LCMV Primary Screen - GLuc reporter signal (AID 1347086); also: nearly all actives have a fitted effect of over 70% in size", "conditions": "LCMV minigenome vRNP cell assay, Gaussia luciferase reporter; series mostly up to 57.5 µM; activity change, negative = inhibition: at the top concentration", "units": {"activity change, negative = inhibition": "%"}, "values": [
      {"smiles": "COC(=O)C1=CCCN(C)C1", "Potency": "inactive"},
      {"smiles": "COc1ccc(C(=O)N2CCCC2=O)cc1", "Potency": "inactive"},
      {"smiles": "CN(C)[C@@H]1C(=O)C(C(=O)NCN2CCCC2)=C(O)[C@@]2(O)C(=O)C3=C(O)c4c(O)cccc4[C@@](C)(O)C3C[C@@H]12", "note": "(some centres not stated)", "activity change, negative = inhibition": 0.933},
      {"smiles": "NC(=O)CN1CCCC1=O", "Potency": "inactive"},
      {"smiles": "O=C(O)c1nn(Cc2ccc(Cl)cc2Cl)c2ccccc12", "Potency": "inactive"}
    ]},
    {"system": "not listed separately", "test": "qHTS of pediatric cancer cell lines to identify multiple opportunities for drug repurposing: Primary screen for TC32 cells (AID 1347089; active = well fitted cell-killing curve with a large enough effect; also: nearly all actives have a fitted effect of over 60% in size)", "conditions": "TC32 Ewing sarcoma viability, CellTiter-Glo luminescence, 48 h; series mostly up to 45.8 µM; activity change, negative = cytotoxic: at the top concentration", "summary_of_the_method": "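In the primary qHTS, MIPE compounds were tested at 11 concentrations (0.78 nM to 46 µM) and NPC compounds at 8 (0.59 nM to 46 µM) on TC32 cells for 48 h. CellTiter-Glo luminescence gave viability.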", "units": {"activity change, negative = cytotoxic": "%"}, "values": [
      {"smiles": "COC(=O)C1=CCCN(C)C1", "Potency": "inactive"},
      {"smiles": "COc1ccc(C(=O)N2CCCC2=O)cc1", "Potency": "inactive"},
      {"smiles": "NC(=O)CN1CCCC1=O", "activity change, negative = cytotoxic": 15.4},
      {"smiles": "O=C(O)c1nn(Cc2ccc(Cl)cc2Cl)c2ccccc12", "Potency": "inactive"}
    ]}
  ]
}
